Assay results from the supplement of paper PMC8728848.
The sample as a whole holds a higher share of the strongest signals than the screen did.

Columns and labels:
Assay in all cases: glycan array binding signal (z-score within array); higher = stronger binding
Settings in all cases: glycan notation: IUPAC condensed, linker removed
[1] = biological target: GlcNAc(b1-3)Gal(b1-4)GlcNAc(b1-3)Gal(b1-4)GlcNAc(b1-3)Gal(b1-4)GlcNAc(b1-2)Man(a1-3)[GlcNAc(b1-3)Gal(b1-4)GlcNAc(b1-3)Gal(b1-4)GlcNAc(b1-3)Gal(b1-4)GlcNAc(b1-2)Man(a1-6)]Man(b1-4)GlcNAc(b1-4)[Fuc(a1-6)]GlcNAc
Procedure, shortened: (§1)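 From the Consortium for Functional Glycomics database, 3228 arrays were curated, keeping only those whose protein sequence was available. Binding is given as a within-array Z-score averaged across arrays sharing a protein sequence and across linkers. Negative Z-scores can be read as non-binding.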

[2] = biological target: GlcNAc(b1-3)Gal(b1-4)GlcNAc(b1-3)Gal(b1-4)GlcNAc(b1-3)Gal(b1-4)GlcNAc(b1-3)Gal(b1-4)GlcNAc(b1-2)Man(a1-3)[GlcNAc(b1-3)Gal(b1-4)GlcNAc(b1-3)Gal(b1-4)GlcNAc(b1-3)Gal(b1-4)GlcNAc(b1-3)Gal(b1-4)GlcNAc(b1-2)Man(a1-6)]Man(b1-4)GlcNAc(b1-4)GlcNAc
Procedure, shortened: as §1

[3] = biological target: GlcNAc(b1-3)Gal(b1-4)GlcNAc(b1-3)Gal(b1-4)GlcNAc(b1-3)GalNAc
Procedure, shortened: as §1

[4] = biological target: Man(a1-2)Man(a1-2)Man(a1-6)[Man(a1-3)]Man
Procedure, shortened: as §1

Man(a1-2)Man(a1-3)Man = biological target: Man(a1-2)Man(a1-3)Man
Procedure, shortened: as §1

[5] = biological target: Man(a1-2)Man(a1-3)[Man(a1-2)Man(a1-6)]Man
Procedure, shortened: as §1

[6] = biological target: Man(a1-2)Man(a1-3)[Man(a1-2)Man(a1-6)]Man(a1-6)[Man(a1-2)Man(a1-2)Man(a1-3)]Man
Procedure, shortened: as §1

[7] = biological target: Man(a1-2)Man(a1-3)[Man(a1-2)Man(a1-6)]Man(a1-6)[Man(a1-2)Man(a1-2)Man(a1-3)]Man(b1-4)GlcNAc(b1-4)GlcNAc
Procedure, shortened: as §1

[8] = biological target: Man(a1-2)Man(a1-3)[Man(a1-6)]Man(a1-6)[Man(a1-2)Man(a1-3)]Man(b1-4)GlcNAc(b1-4)GlcNAc
Procedure, shortened: as §1

[9] = biological target: Man(a1-2)Man(a1-6)[Man(a1-3)]Man(a1-6)[Man(a1-2)Man(a1-2)Man(a1-3)]Man
Procedure, shortened: as §1

[10] = biological target: Man(a1-2)Man(a1-6)[Man(a1-3)]Man(a1-6)[Man(a1-2)Man(a1-2)Man(a1-3)]Man(b1-4)GlcNAc(b1-4)GlcNAc
Procedure, shortened: as §1

[11] = biological target: Man(a1-3)[Man(a1-6)]Man(a1-6)[Man(a1-2)Man(a1-3)]Man(b1-4)GlcNAc(b1-4)GlcNAc
Procedure, shortened: as §1

[12] = biological target: Man(a1-3)[Man(a1-6)]Man(b1-4)GlcNAc(b1-4)GlcNAc
Procedure, shortened: as §1

[13] = biological target: Man(a1-3)[Man(a1-6)]Man(b1-4)GlcNAc(b1-4)[Fuc(a1-6)]GlcNAc
Procedure, shortened: as §1

[14] = biological target: Neu5Ac(a2-3)Gal(b1-3)GalNAc6S
Procedure, shortened: as §1

[15] = biological target: Neu5Ac(a2-3)Gal(b1-3)GlcNAc(b1-6)GalNAc
Procedure, shortened: as §1

[16] = biological target: Neu5Ac(a2-3)Gal(b1-3)[GlcNAc(b1-6)]GalNAc
Procedure, shortened: as §1

[17] = biological target: Neu5Ac(a2-3)Gal(b1-3)]Neu5Ac(a2-3)Gal(b1-4)]GlcNAc
Procedure, shortened: as §1

[18] = biological target: Neu5Ac(a2-3)Gal(b1-4)GlcNAc(b1-2)[Neu5Ac(a2-3)Gal(b1-4)GlcNAc(b1-4)]Man(a1-3)[GlcNAc(b1-4)][Neu5Ac(a2-3)Gal(b1-4)GlcNAc(b1-4)Man(a1-6)]Man(b1-4)GlcNAc(b1-4)GlcNAc
Procedure, shortened: as §1

[19] = biological target: Neu5Ac(a2-3)Gal(b1-4)GlcNAc(b1-3)Gal(b1-4)GlcNAc(b1-2)Man(a1-3)[Neu5Ac(a2-3)Gal(b1-4)GlcNAc(b1-3)Gal(b1-4)GlcNAc(b1-2)Man(a1-6)]Man(b1-4)GlcNAc(b1-4)GlcNAc
Procedure, shortened: as §1

[20] = biological target: Neu5Ac(a2-3)[GalNAc(b1-4)]Gal(b1-4)Glc
Procedure, shortened: as §1

[21] = biological target: Neu5Ac(a2-3)[GalNAc(b1-4)]Gal(b1-4)GlcNAc
Procedure, shortened: as §1

[22] = biological target: Neu5Ac(a2-6)Gal(b1-4)GlcNAc(b1-2)Man(a1-6)[Man(a1-3)]Man(b1-4)GlcNAc(b1-4)GlcNAc
Procedure, shortened: as §1

[23] = biological target: Neu5Ac(a2-6)Gal(b1-4)GlcNAc(b1-3)Gal(b1-4)GlcNAc
Procedure, shortened: as §1

[24] = biological target: Neu5Ac(a2-6)Gal(b1-4)GlcNAc(b1-3)Gal(b1-4)GlcNAc(b1-3)GalNAc
Procedure, shortened: as §1

[25] = biological target: Neu5Ac(a2-6)Gal(b1-4)GlcNAc(b1-3)Gal(b1-4)GlcNAc(b1-3)[Neu5Ac(a2-6)Gal(b1-4)GlcNAc(b1-3)Gal(b1-4)GlcNAc(b1-6)]GalNAc
Procedure, shortened: as §1

Neu5Ac(a2-6)GalNAc = biological target: Neu5Ac(a2-6)GalNAc
Procedure, shortened: as §1

[26] = biological target: Neu5Ac(a2-6)GalNAc(b1-4)GlcNAc
Procedure, shortened: as §1

[27] = biological target: Neu5Ac(a2-8)Neu5Ac(a2-3)Gal(b1-3)GalNAc(b1-4)[Neu5Ac(a2-3)]Gal(b1-4)Glc
Procedure, shortened: as §1

[28] = biological target: Neu5Ac(a2-8)Neu5Ac(a2-8)Neu5Ac(a2-3)Gal(b1-4)Glc
Procedure, shortened: as §1

Neu5Gc(a2-3)Gal(b1-4)Glc = biological target: Neu5Gc(a2-3)Gal(b1-4)Glc
Procedure, shortened: as §1

B1: Banana lectin (Musa acuminata) (protein)
chain: MNGAIKVGAWGGNGGSAFDMGPAYRIISVKIFSGDVVDGVDVTFTYYGKTETRHYGGSGGTPHEIVLQEGEYLVGMAGEVANYHGAVVLGKLGFSTNKKAYGPFGNTGGTPFSLPIAAGKISGFFGRGGKFLDAIGVYLEPLEHHHHHH
- glycan array binding signal (z-score) [1]: -0.122
- glycan array binding signal (z-score) [2]: -0.165
- glycan array binding signal (z-score) [3]: -0.184
- glycan array binding signal (z-score) [4]: 6.19
- glycan array binding signal (z-score) (Man(a1-2)Man(a1-3)Man): 2.25
- glycan array binding signal (z-score) [5]: 4.51
- glycan array binding signal (z-score) [6]: 5.96
- glycan array binding signal (z-score) [7]: 2.62
- glycan array binding signal (z-score) [8]: 8.11
- glycan array binding signal (z-score) [9]: 3.34
- glycan array binding signal (z-score) [10]: 6.29
- glycan array binding signal (z-score) [11]: 13.1
- glycan array binding signal (z-score) [12]: 4.01
- glycan array binding signal (z-score) [13]: 2.88
- glycan array binding signal (z-score) [14]: -0.237
- glycan array binding signal (z-score) [15]: -0.288
- glycan array binding signal (z-score) [16]: -0.214
- glycan array binding signal (z-score) [17]: -0.223
- glycan array binding signal (z-score) [18]: -0.225
- glycan array binding signal (z-score) [19]: -0.167
- glycan array binding signal (z-score) [20]: -0.132
- glycan array binding signal (z-score) [21]: -0.169
- glycan array binding signal (z-score) [22]: 3.56
- glycan array binding signal (z-score) [23]: -0.226
- glycan array binding signal (z-score) [24]: -0.223
- glycan array binding signal (z-score) [25]: -0.161
- glycan array binding signal (z-score) (Neu5Ac(a2-6)GalNAc): -0.204
- glycan array binding signal (z-score) [26]: -0.221
- glycan array binding signal (z-score) [27]: -0.192
- glycan array binding signal (z-score) [28]: -0.139
- glycan array binding signal (z-score) (Neu5Gc(a2-3)Gal(b1-4)Glc): -0.209
